Reference: PubChem BioAssay (NCATS)
Inconclusive results are not listed. Active and inactive are the calls of the source. Calls follow the shape of the dose curve; as a rule, active = well fitted inhibition curve with a large enough effect; inconclusive = small, poorly fitted or top-dose-only effect; inactive = no such curve, though single readings can be large or run the other way.

test: Primary qHTS for inhibitors of La Crosse Virus (LACV) - induced cell death in SH-SY5Y cells (AID 1508616); conditions: SH-SY5Y LACV cytopathicity rescue, ATP luminescence, 6 d; series mostly up to 9.63 µM;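 also: top concentration of the series differs between compounds; higher means more rescue of cells from virus-induced death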
How it was run: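 SH-SY5Y cells (6000/well) plated 24 h, then given compounds by pin transfer and LACV at 0.01 MOI for 6 days at 37C. Viability measured by ATPLite luminescence, normalized to infected DMSO and uninfected DMSO.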

| Structure (SMILES) | outcome |
| --- | --- |
| Cn1cnc(CCN)c1 | inactive |
| O=C(N[C@H]1CN2CCC1CC2)c1ccc(Cl)cc1 | inactive |
| CC[C@@H](C(N)=O)N1CCCC1=O | inactive |
| COC(=O)[C@@H](N)CCCN=C(N)N[N+](=O)[O-] | inactive |
| CC(Cc1ccc(O)cc1)NCC(O)c1cc(O)cc(O)c1 (stereo unspecified) | inactive |
| C[N+]1(C)C2CCC1CC(OC(=O)C(CO)c1ccccc1)C2 (stereo unspecified) | inactive |
| NC(CCP(=O)(O)O)C(=O)O (stereo unspecified) | inactive |
| CNCCc1c[nH]c2ccc(O)cc12 | inactive |
| C[C@@H]1O[C@H](C[N+](C)(C)C)C[C@H]1O | inactive |
| O=[N+]([O-])/N=C1\NCCN1Cc1ccc(Cl)nc1 | inactive |
| CCCN(CCC)c1c([N+](=O)[O-])cc(S(N)(=O)=O)cc1[N+](=O)[O-] | inactive |
| Oc1ccc2c3c1O[C@H]1c4[nH]c5c(c4C[C@@]4(O)[C@@H](C2)N(CC2CC2)CC[C@]314)C[C@@]1(O)[C@H]2Cc3ccc(O)c4c3[C@@]1(CCN2CC1CC1)[C@H]5O4 | inactive |
| CS(=N)(=O)CC[C@H](N)C(=O)O (stereo partly specified) | inactive |
| NC(=O)CN1CC(O)CC1=O (stereo unspecified) | inactive |
| S=C(NC1CCCCC1)N1CCC(c2cnc[nH]2)CC1 | inactive |
| CCO/N=C(\CC)C1=C(O)CC(c2c(C)cc(C)cc2C)CC1=O (stereo unspecified) | inactive |
| CC[C@@]1(O)C(=O)OCc2c1cc1n(c2=O)Cc2cc3ccccc3nc2-1 | inactive |
| CC(C)Oc1cccc(NC(=O)c2ccccc2C(F)(F)F)c1 | inactive |

| Structure (SMILES) | outcome |
| --- | --- |
| CN1C2CCC1CC(OC(=O)c1cc(Cl)cc(Cl)c1)C2 (stereo unspecified) | inactive |
| O=C(Nc1ccccc1-c1ccc(Cl)cc1)c1cccnc1Cl | inactive |
| c1ccc(C2(c3ccccc3)CC2C2=NCCN2)cc1 (stereo unspecified) | inactive |
| CC1=NN=C(c2ccc(N)cc2)c2cc3c(cc2C1)OCO3 | inactive |
| CCCCCCCCCCCCCCCC[N+](C)(C)C | inactive |
| NC(=NCCC[C@H](N)C(=O)O)N[N+](=O)[O-] | inactive |
| O=C(O)c1cc(Oc2ccc(C(F)(F)F)cc2Cl)ccc1[N+](=O)[O-] | inactive |
| O=C(O)CC[N+](=O)[O-] | inactive |
| Cc1cc(O)ccc1Cl | inactive |
| Nc1ccc(Cl)cc1 | inactive |
| NC1CC1c1ccccc1 (stereo unspecified) | inactive |
| Nc1c(Cl)c(Cl)c(Cl)c(Cl)c1Cl | inactive |
| O=[N+]([O-])c1cc([N+](=O)[O-])c2ccccc2c1 | inactive |
| O=C1CCCN1CC#CCN1CCCC1 | inactive |
| CC(O)CN1CCN(CC(=O)[O-])CCN(CC(=O)[O-])CCN(CC(=O)[O-])CC1.[Gd+3] (stereo unspecified) | inactive |
| CCCCOC(=O)c1ccccc1C(=O)OCc1ccccc1 | inactive |
| O=[N+]([O-])c1c2ccccc2cc2ccccc12 | inactive |
| CC(=O)NCCc1c[nH]c2ccccc12 | inactive |
